# Screening data as filed in PubChem BioAssay.
# Insulin prom inh = TRM-6 insulin promoter activity inhibition | hit rate 0.9% among 130,000 | TRM-6 cells (human fetal islet line), insulin promoter-eGFP reporter, imaging; reporter expression induced with tamoxifen | AID 1273 | inhibition, % at 2 µM;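 active = inhibition above the mean plus 3 SD, with well images judged a real hit on visual review, cut at about 60% in these data, passing the limit was not always enough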
# KCC2 mod = modulates chloride dependent transport by human KCC2 | Q9H2X9 | KCC2 cells, thallium flux FluoZin-2 fluorescence | B-score of Tl+ flux slope (higher = more flux/activation; lower = inhibition) at 10 µM | hit rate 2.2% among 190,000 | AID 1456;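 active = thallium flux slope and its plate-corrected score both differing from the plate sample mean at a set confidence after two filtering rounds, in either direction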;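 also: slope of fluorescence scaled to starting intensity during 10 to 20 s after thallium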
# Lmaj promast = Leishmania major promastigote growth inhibition. hit rate 9% among 200,000. AID 1063. inhibition, % at 10 µM. Leishmania major promastigotes, resazurin fluorescence viability; in the data active = inhibition above about 50%;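 also: promastigotes grown with compound for 44 hours at 28 °C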
# ROMK primary = human ROMK K+ channel modulation, primary screen | P48048 | Tet-inducible ROMK, thallium flux fluorescence; actives lie on both sides | B-score at 10 µM | hit rate 2% among 130,000 | AID 1918;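 active = signal ratio slope over the read window, or its plate-corrected B-score, at least 3 SD from the plate mean, either direction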;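 also: B-score of the F/F0 ratio slope over 7 to 12 s after thallium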
# Target sequence (P48048 whole entry, looked up): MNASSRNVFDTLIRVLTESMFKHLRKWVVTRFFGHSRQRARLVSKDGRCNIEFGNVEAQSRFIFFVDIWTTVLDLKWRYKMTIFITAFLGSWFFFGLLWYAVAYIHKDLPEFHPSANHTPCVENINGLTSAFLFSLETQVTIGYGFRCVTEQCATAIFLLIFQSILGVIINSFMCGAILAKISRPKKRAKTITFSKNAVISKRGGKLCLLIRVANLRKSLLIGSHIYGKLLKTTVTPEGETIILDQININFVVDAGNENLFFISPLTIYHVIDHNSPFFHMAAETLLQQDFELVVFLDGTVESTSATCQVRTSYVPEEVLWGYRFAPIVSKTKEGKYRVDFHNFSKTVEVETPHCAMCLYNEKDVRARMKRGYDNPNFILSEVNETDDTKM
# WT yeast gro inh = growth inhibition of WT yeast, mitochondrial fusion screen; AID 1362; hit rate 2.1% among 190,000; mitochondrial fusion phenotypic screen, WT strain; inhibition, % at 10 µM; in the data active = inhibition above about 58%; tested in S. cerevisiae
# Insulin prom up = MIN6 insulin promoter up-regulation. AID 1625. z-score at 5 µM. MIN6 insulin promoter-GFP reporter, high-content imaging; active compounds read high. hit rate 0.3% among 190,000;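 active = z-score above 3 at 5 µM with at least 500 cells counted in the well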
# * hit, by the source's call; . = not tested or not shown. Hits are enriched below; roughly 12% of the tested compounds scored in any of these assays.
SMILES,Insulin prom inh,KCC2 mod,Lmaj promast,ROMK primary,WT yeast gro inh,Insulin prom up
COc1ccc(C2SCCN2C(=S)Nc2cccc(Cl)c2)cc1 (centres undefined),.,-0.034,80*,.,29,0.28
O=S(=O)(c1ccc(F)cc1)c1snnc1-c1ccccc1,.,-0.32,81*,-0.086,-13,-0.11
COc1ccc(S(=O)(=O)Cc2ccc(C(=O)N3CCN(Cc4ccccc4)CC3)o2)cc1,-57,-2.3,99*,.,9,0.63
O=C(NCC1CC1)c1ccc2c3n(nc2c1)-c1ccccc1CO3,.,-1.8,.,.,.,-0.9
O=S(=O)(N/N=C\C=C\c1ccccc1)c1ccc(Cl)cc1,-67,0.3,92*,-0.81,16,-0.13
COc1cccc(OCC(O)CN2CCC(C)CC2)c1 (centres undefined),-23,-1.2,71*,.,16,0.12
COc1ccc(/C=C/CN2CCN(Cc3ccccc3)C(CCO)C2)cc1 (centres undefined),.,0.38,33,-1,0,-1.3
C#CCN1C(=O)C(O)(CC(=O)/C=C/c2ccco2)c2ccccc21 (centres undefined),21,-0.19,-3,0.27,-4,-0.16
COc1cc(Br)c(Br)c(Br)c1N,.,-1,.,.,.,.
Cc1ccc(N2Cc3ccccc3C2=S)cc1,.,-0.58,12,0.44,-9,-0.85
Clc1ccc(Sc2ccc(/C=N/n3cnnc3)o2)cc1,-5,-0.9,66*,.,-10,-0.37
C=CCOC(=O)C1=C(C)NC(C)=C(C(=O)OCC=C)C1/C=C/c1ccccc1,.,-0.25,100*,0.87,50,.
O=c1c2c(-c3cccs3)csc2[nH]c(=S)n1-c1ccccc1,11,2.4,-9,.,-6,0.54
Cc1onc(-c2c(F)cccc2Cl)c1C(=O)NNC(=O)C1CCN(Cc2ccccc2)CC1,-7,0.55,0,-0.7,-9,0.39
O=C(c1ccc(Br)o1)N(Cc1ccccc1)Cc1ccccc1,32,-1.3,7,-1.6,79*,0.12
C/C(=N\O)C(=O)OC1CC(C)CCC1C(C)C (centres undefined),.,-0.31,7,.,42,-0.19
CN(c1ccccc1)S(=O)(=O)c1ccc(C(=O)Nc2nnc(-c3ccco3)o2)cc1,-145,2.7,10,-0.56,10,.
CC(C)NCC(=O)Nc1c2c(nc3ccccc13)CCC2,.,.,.,.,.,-0.24
CCOP(=O)(OCC)c1nc(-c2cccc3ccccc23)oc1NCc1ccc(OC)cc1,-79,0.0032,71*,.,17,-1.2
Cc1ccc(NC(=O)COc2ccc(Br)cc2C)cc1,32,0.19,-6,0.1,8,-0.25
Cc1cc(NC(=O)CSc2nc(C(C)C)nc3ccccc23)no1,44,-0.046,10,.,-12,-0.71
Cc1n[nH]c(=O)nc1N/N=C/c1ccco1,.,0.54,0,-0.049,13,0
Cc1ccc(C(=O)NNC(=S)NC(=O)c2ccco2)cc1,.,55*,21,3.6*,66,0.45
O=C1C2CCCCC2C(=O)N1Cc1ccccc1 (centres undefined),.,.,-5,0.0066,-5,-2
CC(Oc1ccc(Cl)cc1Cl)c1nc(-c2ccc(NC(=O)c3ccco3)cc2)no1 (centres undefined),15,.,4,.,85*,0.8
SMILES,Insulin prom inh,KCC2 mod,Lmaj promast,ROMK primary,WT yeast gro inh,Insulin prom up
Cc1cc(C(=O)Cn2nnc3ccccc3c2=O)c(C)n1-c1ccccc1F,10,-0.64,-4,-0.053,-25,-0.24
COc1ccccc1N1CCN(C(c2cc3ccc(C)cc3[nH]c2=O)c2nnnn2C2CCCC2)CC1 (centres undefined),44,-0.0042,62*,.,-10,0.15
CCOC(=O)c1cc2c(ccn2-c2ccc(F)cc2)n1CC(=O)N1CCN(C(=O)c2ccco2)CC1,.,-2.5,-4,.,22,.
Cc1cccc(N2CCC(N3CCN(C4CCCCC4)C(CCO)C3)CC2)c1C (centres undefined),.,0.26,88*,-2.3,14,-0.63
COC(=O)c1ccccc1NC(=S)N1CCC(N2CCCCC2)CC1,.,-0.00023,73*,-0.75,-15,.
Cc1ccc(CN2CCN(C3CSCCSC3)CC2CCO)cc1 (centres undefined),.,1.3,5,-0.81,5,0.06
O=C(C1Cc2ccccc2CN1S(=O)(=O)c1ccc(F)cc1)N1CCCCCC1 (centres undefined),-64,-2.6,6,0.063,-1,.
O=C(Oc1ccc(Cl)c2cccnc12)c1ccco1,45,.,99*,-0.55,6,0.02
O=P(O)(CCc1ccccc1)CN1CCCCC1,18,-0.54,-4,.,7,0.37
COc1cc(C(=O)O)cc(NC(=O)c2cccs2)c1OC,6,-0.039,26,0.0022,-12,0.1
Cc1ccccc1Cn1c(Cc2ccccc2)nc2ccccc21,31,-1.2,47,.,77*,-0.13
CSC1=C(C#N)C(c2ccccc2C)C(C#N)=C(N)N1 (centres undefined),.,.,2,3,-8,-0.71
O=C(CSc1nc2ccccc2o1)Nc1nc(-c2ccccc2)c(-c2ccccc2)s1,.,0.26,0,-0.32,10,0.35
CC(C)NC(=O)c1cc(-c2ccco2)nn1-c1ccc(Cl)cc1,3,-0.63,50*,.,-2,-0.5
O=C1NC(c2ccccc2)=C(c2nc3ccccc3s2)C(c2ccccc2)N1 (centres undefined),67,0.056,35,0.16,5,-0.79
O=C(NC(=S)Nc1cccc2[nH]ncc12)c1ccccc1,40,-0.4,-11,-1.3,5,-0.34
COc1cc2ccccc2nn1,.,0.37,.,.,.,-0.24
Cc1ccc(S(=O)(=O)[N-]c2nc3ccccc3nc2-n2cc[n+](CCC(C)C)c2)cc1,25,0.89,99*,0.19,-14,0.18
CCO/C(C)=N/n1c2nc3ccccc3nc2c2c(=O)n(Cc3ccccc3Cl)c(C)nc21,27,.,36,0.62,-1,-0.78
Cc1ccc(C(=O)Nc2cc3c(oc2=O)CCCC3=O)cc1,43,0.48,-3,.,3,.
O=C(c1ccco1)N1CCN(S(=O)(=O)c2ccc(Br)s2)CC1,-20,-1.5,9,.,-12,-0.26
[O-]C1=N/[N+](=C/c2ccc(Cl)c(Cl)c2)CC1,29,-0.78,4,0.13,0,-0.04
CCN1CCN(c2cc(C)c3cc(NC(=S)N4CCCC(C)C4)ccc3n2)CC1 (centres undefined),.,1,96*,-0.41,6,-0.08
CC(C)CC(=O)Nc1ccc(F)c(Cl)c1,.,0.71,60*,-0.0069,-2,-0.36
CCN(CC)CCCN(Cc1cc2cc3c(cc2[nH]c1=O)OCCO3)C(=O)Nc1ccc(F)cc1,50,0.12,22,.,2,-2.4
O=S(=O)(NCc1cccnc1)c1cccc2nsnc12,.,0.047,-7,0.16,-22,-0.12
